Measurements: the supplement of paper PMC9177965

Assays:
[1] = test system: HT29 RNF43 G659fs (RNF43 659mut, CRISPR-edited); test: cell viability activity relative to DMSO (negative = inhibition); higher = more viable cells (less growth inhibition); settings: 5 µM; 96 h
Procedure: (§1)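 Broad Repurposing Library primary screen at a single dose of 5 uM. HT29 sg-Ctrl and HT29 RNF43 G659fs CRISPR-edited isogenic cells were seeded at 2500 cells/well in 384-well plates in duplicate and treated for 96 h. Viability was read by CellTiter-Glo and reported as % activity relative to DMSO, with MG132 as the positive control (negative = growth inhibition).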

[2] = test system: HT29 sg-Ctrl (RNF43 wildtype); test: as above; settings: 5 µM; 96 h
Procedure: as §1

Compound	cell viability activity [1] [%]	cell viability activity [2] [%]
CN(C)C/C=C/C(=O)Nc1cccc(C(=O)Nc2cccc(Nc3ncc(Cl)c(-c4c[nH]c5ccccc45)n3)c2)c1	-91.7	-94.7
CC(C)[C@H](C(=O)Nc1ccc(C(=O)NO)cc1)c1ccccc1	-95	-89.9
CC(=O)c1ccc2c(c1)[C@@H]1C=CC[C@@H]1[C@H](c1cc3c(cc1Br)OCO3)N2	-69.9	-56.9
COC(=O)[C@]12CCC(C)(C)C[C@H]1[C@H]1C(=O)C=C3[C@@]4(C)C=C(C#N)C(=O)C(C)(C)[C@@H]4CC[C@@]3(C)[C@]1(C)CC2	-96.8	-93.4
COC(=O)c1ccc2c(C(=Nc3ccc(N(C)C(=O)CN4CCN(C)CC4)cc3)c3ccccc3)c(O)[nH]c2c1	-73.8	-34.2
COc1cc2c(Oc3ccc(NC(=O)C4(C(=O)Nc5ccc(F)cc5)CC4)cc3F)ccnc2cc1OCCCN1CCOCC1	-92.2	-37.8
CC[C@H](CC#N)OC(=O)N[C@@H](C)c1cccc(NC(=O)Nc2ccc(-c3cnco3)c(OC)c2)c1	-66.2	-55.9
C=C1/C(=C\C=C2/CCC[C@]3(C)[C@@H]([C@H](C)CCCC(C)C)CC[C@@H]23)C[C@@H](O)C[C@@H]1O	-54.3	-70
CC(C)C[C@@H](C=O)NC(=O)[C@H](CC(C)C)NC(=O)[C@H](CC(C)C)NC(=O)OCc1ccccc1	-96.9	-96.2
CCNCCCNCCCCNCCCNCC	–	-43.8
CN(C)C(=O)c1cc2cnc(Nc3ccc(N4CCNCC4)cn3)nc2n1C1CCCC1	-26	-39.7
O=C(Nc1ccncc1)Nc1ccc(-c2nc(N3CCOCC3)nc(N3C4CCC3COC4)n2)cc1	-64.5	-36.2
Cc1cc(-c2ccc(/N=N/c3ccc4c(S(=O)(=O)O)cc(S(=O)(=O)O)c(N)c4c3O)c(C)c2)ccc1/N=N/c1ccc2c(S(=O)(=O)O)cc(S(=O)(=O)O)c(N)c2c1O	-43.7	-20.4
Nc1ccn([C@@H]2O[C@H](CO)[C@@H](O)C2(F)F)c(=O)n1	–	-67.1
OCCNCCCOc1cccc(Cl)c1Cl	-45.4	-43.2
COc1cc(OCc2cccc(-c3ccccc3)c2C)cc(OC)c1CN1CCCC[C@H]1C(=O)O	–	-3.46
Cc1nc(=O)c2cc(CN(C)c3ccc(C(=O)N[C@@H](CCC(=O)O)C(=O)O)s3)ccc2[nH]1	-60.2	-60.9
CC(C)C[C@H](NC(=O)[C@@H](NC(=O)c1cccc(-c2ccccc2)n1)[C@@H](C)O)B(O)O	-95.1	-95.4
O=C(Nc1nc2ccc(NC(=O)C34CC5CC(CC(C5)C3)C4)cc2s1)c1ccccc1	-37.7	-29.4

Compound	cell viability activity [1] [%]	cell viability activity [2] [%]
CCN(CC)C(=S)SSC(=S)N(CC)CC	-79.2	-43.6
CC(C)/N=c1\cc2n(-c3ccc(Cl)cc3)c3ccccc3nc-2cc1Nc1ccc(Cl)cc1	-75.3	-75.7
CN(C)CCCC(=O)Nc1ccc(C(=O)Nc2cccc(Nc3ncc(Cl)c(-c4c[nH]c5ccccc45)n3)c2)cc1	-70.8	-78.1
CC(C)NCCCn1c(Sc2cc3c(cc2I)OCO3)nc2c(N)ncnc21	-87	-85.8
Cc1cc(Nc2cc(N3CCN(C)CC3)nc(/C=C/c3ccccc3)n2)n[nH]1	–	-75.7
Cc1ccc(S(=O)(=O)C=CC#N)cc1	–	-97.7
Cn1cc(CNCC2CCN(c3ncc(C(=O)NO)cn3)CC2)c2ccccc21	-95.9	-92.8
CCN(CC)CCNC(=O)c1ccc(NC(C)=O)cc1	-53.2	-3.92
COc1cc(NC(C)CCCN)c2ncccc2c1 (configuration not stated)	-52.7	-22.4
Nc1nc(=S)c2ncn([C@@H]3O[C@H](CO)[C@@H](O)[C@H]3O)c2[nH]1	-80.3	-76.6
CCCCc1ccc2[nH]c(NC(=O)OC)nc2c1	-66.1	-76.7
CCCCCCCCCCCC[N+](C)(C)CCOc1ccccc1	–	-91.5
O=C(c1ccc(F)c(F)c1Nc1ccc(I)cc1F)N1CC(O)([C@@H]2CCCCN2)C1	-86.8	-88.9
CCCOc1ccc2[nH]c(NC(=O)OC)nc2c1	–	-55.8
COc1cc2c(cc1-c1c(C)noc1C)ncc1[nH]c(=O)n([C@H](C)c3ccccn3)c12	-60.5	-68.4
COc1cc(NC(=O)Nc2cccc(CNC(=O)O[C@H]3CCOC3)c2)ccc1-c1cnco1	-41.5	-23.6
CCCCc1oc2ccccc2c1C(=O)c1cc(I)c(OCCN(CC)CC)c(I)c1	-99.4	-98.9
CC(C)(C)c1cc(NC(=O)Nc2ccc(-c3cn4c(n3)sc3cc(OCCN5CCOCC5)ccc34)cc2)no1	-46.2	-40.7
